The values that follow come from article PMC6602471.

Over roughly 1,300 sequences, “log fluorescence intensity” has its median near 8.9; the highest 2% begin near 13. The entries come from a sample that favours the highest values as a whole.

The target in the assay is T1, ELK1 (Homo sapiens, UniProt P19419 1-428).
T1 sequence: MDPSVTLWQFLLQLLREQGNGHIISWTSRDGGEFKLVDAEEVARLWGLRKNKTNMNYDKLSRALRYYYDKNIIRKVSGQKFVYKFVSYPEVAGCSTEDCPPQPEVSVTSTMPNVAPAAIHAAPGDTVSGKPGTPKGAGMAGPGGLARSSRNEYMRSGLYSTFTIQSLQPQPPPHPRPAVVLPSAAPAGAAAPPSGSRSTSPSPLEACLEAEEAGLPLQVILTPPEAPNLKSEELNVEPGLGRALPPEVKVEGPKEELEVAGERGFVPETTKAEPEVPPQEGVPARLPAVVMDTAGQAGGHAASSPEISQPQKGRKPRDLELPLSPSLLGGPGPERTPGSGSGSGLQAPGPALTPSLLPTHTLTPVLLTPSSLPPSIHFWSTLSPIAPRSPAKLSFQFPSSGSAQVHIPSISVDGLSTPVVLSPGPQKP
As to the kind of experiment: custom PBM; custom protein-binding microarray; buffer, salt, pH and temperature not stated; high values mean tight binding. The following applies: dsDNA, one strand shown.
In the case of “TAAAGGGAAGACGGTTGTGGTAGATCCGGGTATTAAGTCTTGATTCGCTTGACGCTGCTG”, the binding signal was 9.61 log fluorescence intensity.
Then “TAAAGGGAAGACGGATGTGGTAGTTCCGGGTATTAAGTCTTGATTCGCTTGACGCTGCTG”, with 12.6 log fluorescence intensity; and “GTGTATAGGATCCCATCCAACACACGTGATAAAATGGTCTTGATTCGCTTGACGCTGCTG”, with 8.94 log fluorescence intensity; and “GGAAAAAGGCCCAGGGTAACACAGGAAGTGGGCTTAGTCTTGATTCGCTTGACGCTGCTG”, with 9.55 log fluorescence intensity.
To “CGGAAGTGTCGTAAACGTCGGATATCCGGTTCTTCAGTCTTGATTCGCTTGACGCTGCTG” belongs 12.6 log fluorescence intensity; to “TAAAGGGACGACGGTTGTGGTAGTTCCGGGTATTAAGTCTTGATTCGCTTGACGCTGCTG”, 11.3 log fluorescence intensity.
To “CGGAAGTGTCGTAAACGTCGGATATCCGGTTCATCTGTCTTGATTCGCTTGACGCTGCTG” belongs 12.6 log fluorescence intensity; to “TCCGGCTACCAGGTCCACCCACTTCAGGCCTTGTAGGTCTTGATTCGCTTGACGCTGCTG”, 8.9 log fluorescence intensity; to “CTGGGACTTGACCCAAATCTGCCACGTGGGTCGTTTGTCTTGATTCGCTTGACGCTGCTG”, 9 log fluorescence intensity.
Consider “TACTGACTTATATATGCGAATGCACATGAATAGCCCGTCTTGATTCGCTTGACGCTGCTG”, for which the binding signal is 8.94 log fluorescence intensity.
To “GACTAATTTCTGCCCTTATTCGCACGTGCCATAACAGTCTTGATTCGCTTGACGCTGCTG” belongs 8.95 log fluorescence intensity; to “CGCAAGTGTCGTAAACGTCGGATATCCGGTTCTTCTGTCTTGATTCGCTTGACGCTGCTG”, 12.6 log fluorescence intensity.
To “CGGAAGTGACGTAAACGTCGGATATCCGGTTCTTCTGTCTTGATTCGCTTGACGCTGCTG” belongs 12.3 log fluorescence intensity; to “GTGTATAGGATCCCATCCCACACACGTGTTAAAATGGTCTTGATTCGCTTGACGCTGCTG”, 9.07 log fluorescence intensity; to “GTGTATAGGATCCCATCCAACACACGTGTTAATATGGTCTTGATTCGCTTGACGCTGCTG”, 8.92 log fluorescence intensity.
To “GGAAAAAGGCACAGGGTAACACCGGAAGTGGGCTTAGTCTTGATTCGCTTGACGCTGCTG” belongs 11 log fluorescence intensity; to “TAAAGGGAACACGGTTGTGGTAGTTCCGGGTATTAAGTCTTGATTCGCTTGACGCTGCTG”, 11.2 log fluorescence intensity.
Turning to “GTGTATAGGATCCCATCCAACACACGTATTAAAATGGTCTTGATTCGCTTGACGCTGCTG”, the binding signal was 9.05 log fluorescence intensity.
To “GATTAATTTCTGCCATTATTCGCACGTGCCATAACAGTCTTGATTCGCTTGACGCTGCTG” belongs 8.92 log fluorescence intensity; to “GATTCATTTCTGCCCTTATTCGCACGTGCCATAACAGTCTTGATTCGCTTGACGCTGCTG”, 8.97 log fluorescence intensity; to “CGGAAGTGTCGTAAACGTCGGATATCCGGTTCGTCTGTCTTGATTCGCTTGACGCTGCTG”, 12.4 log fluorescence intensity.
To “GGAAAAAGGCCCAGGGTAACACCGCAAGTGGGCTTAGTCTTGATTCGCTTGACGCTGCTG” belongs 8.91 log fluorescence intensity.
To “CGGAAGTGTCGTAAACGTCGGATATCCGGTTCTTCTGTCTTGATTCGCTTGACGCTGCTG” belongs 12.4 log fluorescence intensity.
As for “TCCGGCTACCAGCGCCACCCACTTCAGGCCTTGTAGGTCTTGATTCGCTTGACGCTGCTG”, the binding signal was 8.91 log fluorescence intensity.
To “GGAAAAAGGCCCAGGGTTACACCGGAAGTGGGCTTAGTCTTGATTCGCTTGACGCTGCTG” belongs 11 log fluorescence intensity; to “CACAATTTGTACAGTAATGTAGCACGCGTAACTCCTGTCTTGATTCGCTTGACGCTGCTG”, 8.91 log fluorescence intensity; to “GTGCATAGGATCCCATCCAACACACGTGTTAAAATGGTCTTGATTCGCTTGACGCTGCTG”, 9 log fluorescence intensity.
To “CGGAAGTGTCGTATACGTCGGATATCCGGTTCTTCTGTCTTGATTCGCTTGACGCTGCTG” belongs 12.5 log fluorescence intensity.
For “CAGCATAGGACTTCTTCCCTGAAGCAATTGATACCCGTCTTGATTCGCTTGACGCTGCTG”, the binding signal was 8.91 log fluorescence intensity.
Then “TCCGGCTACCAGCTCCACCCAATTCAGGCCTTGTAGGTCTTGATTCGCTTGACGCTGCTG”, with 8.93 log fluorescence intensity; and “TACTGACTTTTATATGCGAATGCACATGAATAGACCGTCTTGATTCGCTTGACGCTGCTG”, with 8.97 log fluorescence intensity.
Consider “GATTAATTTCTGCCCTTATTCGCACGTGCCATACCAGTCTTGATTCGCTTGACGCTGCTG”, for which the binding signal is 8.97 log fluorescence intensity.
As to “GATTAATTTCTTCCCTTATTCGCACGTGCCATAACAGTCTTGATTCGCTTGACGCTGCTG”, the binding signal is 9.19 log fluorescence intensity.
Then “CACAATATTTACAGTAATGTAGCACGCGTAACTCCTGTCTTGATTCGCTTGACGCTGCTG”, with 8.95 log fluorescence intensity; and “CACAATTTTAACAGTAATGTAGCACGCGTAACTCCTGTCTTGATTCGCTTGACGCTGCTG”, with 8.9 log fluorescence intensity.
With “CACTATTTTTACAGTAATGTAGCACGCGTAACTCCTGTCTTGATTCGCTTGACGCTGCTG”, the binding signal was 8.94 log fluorescence intensity.
In the case of “CGGAAGTGTCGTAAACGTCGGATATCCGGTTCTTATGTCTTGATTCGCTTGACGCTGCTG”, the binding signal is 12.4 log fluorescence intensity.
On to “CGGAAGTGTCGTAAACGTCGGATATCCGCTTCTTCTGTCTTGATTCGCTTGACGCTGCTG”, for which the binding signal was 11.5 log fluorescence intensity.
To “CGGAAGTGTCGTAAACGTCGGATATGCGGTTCTTCTGTCTTGATTCGCTTGACGCTGCTG” belongs 9.16 log fluorescence intensity; to “TGTCGGGTAAGGGAATGTAGATCACGTGAATGAATAGTCTTGATTCGCTTGACGCTGCTG”, 8.98 log fluorescence intensity; to “CTGGGACTTGGCCCAACTCTGCCACGTGGGTCGTTTGTCTTGATTCGCTTGACGCTGCTG”, 8.95 log fluorescence intensity.
